# Shown are actives, neighbours in structure and some others; about 4.6% of the full set was active somewhere.
# D1 agonist = human D1 receptor agonism; P21728; HEK293 T-REx D1 cells, calcium flux, agonist mode; activation, % at 2 µM; actives 1% (n = 360,000); AID 504660; further: 0% is about no effect
# Target sequence (P21728 whole entry, looked up): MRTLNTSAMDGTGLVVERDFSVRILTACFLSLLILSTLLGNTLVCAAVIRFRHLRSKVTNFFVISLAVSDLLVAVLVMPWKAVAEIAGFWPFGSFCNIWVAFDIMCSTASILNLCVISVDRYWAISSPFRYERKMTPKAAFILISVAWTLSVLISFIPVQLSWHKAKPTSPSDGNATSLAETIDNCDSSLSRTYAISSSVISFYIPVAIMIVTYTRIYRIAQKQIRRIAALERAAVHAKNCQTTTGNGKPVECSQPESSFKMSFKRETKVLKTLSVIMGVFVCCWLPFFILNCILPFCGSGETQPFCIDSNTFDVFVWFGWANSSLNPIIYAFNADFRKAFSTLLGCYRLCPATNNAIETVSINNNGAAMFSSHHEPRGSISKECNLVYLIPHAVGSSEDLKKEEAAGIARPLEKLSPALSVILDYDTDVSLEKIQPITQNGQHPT
#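 Tetracycline-induced HEK293 TREx D1 cells, force-coupled to calcium signalling, were dye-loaded with a no-wash calcium kit. Compound was pin-added after a 10 s baseline. Fluorescence was read kinetically at 1 cycle/s for 180 s, with calcium rises flagged as agonism.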
# D1 antagonist = blocks dopamine activation of the human D1 receptor; P21728; HEK293 TREx D1 cells, calcium flux, dopamine EC80; hits give low values; activity change, negative = inhibition, % at 10 µM; actives 3.2% (n = 360,000); in the data active means activity change below about -30%; further: on the % scale 0 is the no-effect control and ±100 the full control effect
#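 Inducible Hek293 Trex D1 cells (tetracycline, overnight, 30 C). Calcium dye 30–90 min RT. Antagonist mode: EC80 dopamine added after 180 s compound read.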
# TRHR ag = TRH receptor (human) agonism | P34981 | TRHR cells, calcium flux fluo-8, FDSS agonist mode | activation, % at 2 µM | actives 0.18% (n = 360,000) | AID 493084; further: 0% is about no effect
#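 TRHR-expressing cells loaded with fluo-8 calcium dye; 23 nL library compound pin-transferred, kinetic FDSS fluorescence (Ex 480/Em 530) recorded about 180 s for agonist-induced calcium release, before a 10 nM TRH EC20 addition for potentiator mode.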
# D1 PAM = human D1 dopamine receptor positive modulation; P21728; HEK293 TREx D1 cells, calcium flux, dopamine EC20 potentiation; potentiation, % at 10 µM; actives 0.036% (n = 360,000); in the data active means potentiation above about 30%; further: 0% is about no effect
# TRHR PAM = allosterically enhances the human TRH receptor; AID 493056; actives 0.66% (n = 360,000); TRHR cells, fluo-8 calcium fluorescence, EC20 TRH enhancement; enhancement, % at 2 µM; P34981; in the data active means enhancement above about 30%; further: 0% is about no effect
#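 TRHR-expressing cells loaded with fluo-8 calcium dye were read kinetically (ex 480/em 530) during compound addition, then stimulated with an EC20 of TRH (10 nM final). Enhancement of the Gq-mediated intracellular calcium response was scored.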
# An asterisk follows results filed as active; x = no result shown; ! = a repeat was not active. Unless noted, no stated cut-off is given here; in the data, active means activation above about 30%; inactive means the rest.
SMILES,D1 agonist,D1 antagonist,TRHR ag,D1 PAM,TRHR PAM
CCOC(=O)C(=O)Nc1nccs1,0.3,-33.7*,0.4,-3.2,1.9
CCn1c(=O)n(CC(=O)Nc2cc(OC)c(OC)c(OC)c2)c(=O)c2ccccc21,0.2,-44.8*,-0.1,-4.7,11.6
Cc1cc(C)c(S(=O)(=O)N2CCCC(C(=O)NCc3ccncc3)C2)c(C)c1 (stereo unspecified),0.0,-8.3,0.6,1.6,13.3
COc1cccc(CNC(=O)C(=O)Nc2ccc3nc4n(c(=O)c3c2)CCCCC4)c1,-1.0,-39.9*,-0.9,-1.4,7.3
Cc1sc2nc(SCC(=O)O)[nH]c(=O)c2c1C,6.0,-9.2,0.7,10.2,2.3
O=C1CC(c2c[nH]c3ccccc23)C(=O)N1c1ccccc1 (stereo unspecified),-1.5,-33.7*,0.2,-5.8,3.3
O=C(c1cc(C2CC2)nn1-c1ccccc1)N1CCN(c2ccc(O)cc2)CC1,2.3,1.6,-1.3,12.1,30.0*
COc1ccc(O)c(C(=O)c2cnc3onc(C)c3c2)c1,0.5,-39.3*,-0.7,-2.8,-5.1
COc1cccc(NC(=O)CSc2nc3ccccc3c(=O)n2C)c1,49.8*,1.3,-0.8,7.3,-3.7
O=C(NC(=S)Nc1ccccn1)c1cccc([N+](=O)[O-])c1,0.0,-55.0*,-0.3,-6.0,-5.7
CN(C)c1ccc(C2C3CCCc4ccccc4C3=NN2C)cc1 (stereo unspecified),2.2,14.4,0.5,2.4,1.0
O=C(c1ccc(Cl)cc1)c1cn[nH]c1-c1ccccc1O,3.1,-7.0,0.2,-6.0,-12.5
COC(=O)c1ccccc1S(=O)(=O)N1CCC(C(=O)OCc2cccc(OC)c2OC)CC1,44.1*,-39.1*,1.5,-0.7,3.5
CC(=O)Nc1nc2n(n1)C(c1ccc(F)cc1)C=C(c1ccccc1)N2 (stereo unspecified),9.6,-4.2,-0.4,3.2,11.5
O=C(c1ccc2c(Cl)c3c(nc2c1)CCCC3)N1CCN(c2cccc(Cl)c2)CC1,7.3,-9.0,-0.5,6.2,33.2*
CCC1CCC(N2CCN(c3ccc(F)cc3)CC2)CC1 (stereo unspecified),1.3,-46.2*,-0.2,-8.2,-2.3
COc1ccc(Cl)c2c1[nH]c1nc(SCc3ccccn3)nnc12,-1.7,3.7,0.2,-8.8,-2.6
COc1ccc(CCNC(=O)c2cc(-c3ccc(C)cc3)nc3n[nH]c(-c4ccccc4)c23)cc1OC,2.8,8.9,0.3,1.1,47.8*
Cc1nn(-c2ccccc2)c(=O)c2ccccc12,0.9,4.4,0.4,10.4,3.6
CCOC(=O)C1=C(C)NC(=O)CC1c1ccccc1OC (stereo unspecified),2.0,3.6,-0.7,-6.6,6.6
CCOc1ccc(NC(=O)CC2C(=O)N(c3ccc(Cl)cc3)C(=O)N2Cc2cccs2)cc1 (stereo unspecified),0.7,-73.9*,-0.2,-3.4,4.5
COc1cccc(C(=O)NCC(c2ccc(N(C)C)cc2)N2CCOCC2)c1OC (stereo unspecified),-0.1,-8.1,-1.6,-0.1,6.6
COc1ccc(NC(=O)Cn2nnc(C(=O)NCCc3ccccc3)c2N)cc1,2.1,-24.2,-0.3,-7.5,5.6
O=C1c2cccc3c(N4CCCCC4)ccc(c23)C(=O)N1CCO,108.6*,4.1,68.8*,-3.9,9.7
Cc1ccccc1C(=O)N1CCN(c2ccc(NC(=O)c3cccnc3Cl)cc2)CC1,1.4,-9.8,0.9,-1.4,-0.8
SMILES,D1 agonist,D1 antagonist,TRHR ag,D1 PAM,TRHR PAM
Cc1ccc(S(=O)(=O)Nc2ccc3c(c2)nc(CN2CCCC2)n3C)cc1,49.4*,-14.3,1.4,-1.8,14.2
CCOC(=O)c1cc2c(=O)n3ccccc3nc2n(C(C)C)c1=NC(=O)c1c(-c2ccccc2Cl)noc1C,0.2,-6.8,0.1,-2.2,-1.2
Cc1cc(C(F)F)n2ncc(C(=O)NCc3ccccc3C(F)(F)F)c2n1,6.0,15.3,-0.3,8.9,-13.9
Cn1c(=O)n(C)c2cc(NC(=O)COc3ccc(F)cc3F)ccc21,1.4,-14.3,-0.1,-6.0,1.3
O=C(NCc1cccc(Cl)c1)C(=O)Nc1ccc2nc3n(c(=O)c2c1)CCCCC3,3.9,5.2,-2.0,-4.0,4.8
Cc1ccc2c(c1)c1c(c(=O)n(-c3cccc(Cl)c3)c(=O)n1CC(=O)c1ccc(Cl)cc1)n2C,6.7,-0.8,-0.6,0.1,4.7
O=C(NCCN1C(=O)S/C(=C\c2cccs2)C1=O)c1ccc(=O)[nH]c1,1.0,-0.3,-0.1,-3.4,-4.5
Nc1c(C(=O)CSc2nccn2-c2cccc(F)c2)c(=O)[nH]c(=O)n1C1CC1,3.3,-30.8*,0.3,-3.5,-4.8
Cc1occc1-c1n[nH]c(=S)n1C,3.8,-0.3,0.4,-6.7,-1.6
Cc1noc(C)c1COC(=O)c1ccccc1Sc1ccccc1C#N,14.1,-37.9*,0.8,-9.8,-13.5
COc1ccc(Br)cc1S(=O)(=O)N1CCOCC1,2.4,-10.0,1.0,-0.5,-2.0
CCOC(=O)[C@@H]1[C@H]2COc3ccc(Br)cc3[C@@H]2N2C(=O)N(c3ccc(OC)cc3)C(=O)[C@]12C,1.7,7.9,-0.3,-0.7,0.1
O=C(c1cc2c(s1)-c1ccccc1OC2)N1CCN(c2ccc(F)cc2)CC1,1.9,4.0,0.4,-1.1,1.6
CCOc1cc(CNC(=O)CCCn2c(=O)c3cccn3c3cccnc32)cc(OCC)c1OCC,0.2,-33.0*!,1.2,-5.0,-3.4
O=C(NCCCN1CCCC1=O)c1cccc(NS(=O)(=O)c2ccc(Br)cc2)c1,1.3,-3.1,0.1,2.4,33.4*
O=C1/C(=C/c2cccnc2)Cc2ccc(Cl)cc21,-0.6,9.1,-0.5,4.1,3.8
COc1cccc(CNC(=O)c2ccc(NC(=O)CC3SC(N4CCCCC4)=NC3=O)cc2)c1 (stereo unspecified),2.8,15.7,0.5,-2.5,0.8
CC(=O)Nc1cccc(C(=O)OCC(=O)c2ccccc2Cl)c1,2.9,-19.4,-0.4,-5.8,-2.8
COc1cccc2c1cc1c(=O)n(CC(=O)NCCCc3ccccc3)nc(C)n12,1.8,-38.8*,0.3,4.7,-0.4
CNc1ncc(Cc2ccccc2)s1,2.6,-52.7*,0.6,-5.1,-0.1
O=C(COc1ccccc1)Nc1ccc(Cl)c(-c2nc3ncccc3o2)c1,0.5,-43.7*,0.2,-12.2,3.1
CCC(O)(CCN1CCCCC1)c1ccccc1 (stereo unspecified),1.3,15.7,0.0,0.2,-2.6
CC1CCc2cc(F)ccc2N1C(=O)c1ccncc1 (stereo unspecified),4.3,3.0,0.2,3.0,0.6
O=C(COC(=O)c1ccncc1)NC(=O)C1CCCCC1,3.7,-36.5*,0.9,2.0,-7.6
CNc1ccc(C(=O)OCC(=O)Nc2ccnn2C(C)C)cc1[N+](=O)[O-],3.5,-42.1*,0.1,-6.2,-2.8

# Screening data from PubChem BioAssay.
